The results in this text go back to PubChem BioAssay (EPA / NIEHS).

SMILES strings stand for the structures. Active and inactive are the calls of the source. The calls were made as follows: active = hit-call score of the fitted dose curve at least 0.9, where 1 is the maximum; inactive = score below 0.9.

The nature of this test: ATG_CRE_CIS: Attagene CIS-FACTORIAL HepG2 Assay for human cAMP Responsive Element (CRE) binding protein 3 (AID 2282926). The settings on record: HepG2 CRE cis-reporter, Attagene multiplexed mRNA; actives raise or lower the signal. As to the method: ATG_CIS is a cell-based, multiplexed-readout assay that uses HepG2, a human liver cell line, with measurements taken at 24 hours after chemical dosing in a 24-well plate.ATG_CRE_CIS is one of 52 assay component(s) measured or calculated from the ATG_CIS assay. It is designed to make measurements of mRNA induction, a form of inducible reporter, as detected with fluorescence intensity signals by Reverse transcription polymerase chain reaction (RT-PCR) and Capillary electrophoresis technology.Data from the assay component ATG_CRE_CIS was analyzed into 1 assay endpoint. This assay endpoint, ATG_CRE_CIS, was analyzed with bidirectional fitting relative to DMSO as the negative control and baseline of activity. Using a type of inducible reporter, measures of mRNA for gain or loss-of-signal activity can be used to understand the reporter gene at the transcription factor-level as they relate to the gene CREB3. Furthermore, this assay endpoint can be referred to as a primary readout, because this assay has produced multiple assay endpoints where this one serves a reporter gene function. To generalize the intended target to other relatable targets, this assay endpoint is annotated to the dna binding intended target family, where the subfamily is basic leucine zipper.
Human liver HepG2 cells are transiently transfected with multiple reporter transcription units (MRTUs) in 6-well plates using FuGene 6 reagent (Roche; 3 ml FuGene/1 mg DNA). The MRTU constructs are regulated by a cis-regulating element (promoter). […] A major difference between the CIS and TRANS system is that in CIS activities of endogenous TFs are measured, whereas the TRANS assay evaluates changes in activities of exogenous, chimeric NR-Gal4 proteins. […] At the end of 24 hour incubation, total RNA was isolated using TriZol reagent (Invitrogen). The isolated RNA is then reverse-transcribed using oligo(dT) primer and Mo-MLV reverse transcriptase (Invitrogen) with DNAse I (Ambion) treatment for 30 min. The one-tenth of the produced cDNA was amplified by PCR using Taq DNA polymerase (Invitrogen) and two reporter sequence-specific primers. The PCR products were fluorescently labeled by primer extension with 6-arboxyfluorescein (6-FAM) 5'-labeled reporter sequence-specific primer (2 min at 95 C, 20 s at 68 C and 10 min at 72 C) and these products were digested with 5U of HpaI (New England Biolabs) for 2h at 37 C. The fragments were purified using Qiaquick PCR columns (Qiagen), analyzed on an ABI 3130xL genetic analyzer (Applied Biosystems) with peak positions identified by using a set of X-rhodamine (ROX)-labeled MapMarker1000 molecular weight standards (BioVentures). The raw capillary electrophoresis data was processed using Attagraph software (Attagene).
For the molecule `Cc1ncc(C[n+]2csc(CCO)c2C)c(N)n1`, the molecule was called inactive. On to `Oc1ccc(C2(c3ccc(O)cc3)c3ccccc3-c3ccccc32)cc1`, for which the AC50 (in general, the concentration at which the activity in the assay is half-maximal) is 8.42 µM (active). With `C[C@]12CC[C@H]3[C@@H](CC[C@@]45O[C@@H]4C(O)=C(C#N)C[C@]35C)[C@@H]1CC[C@@H]2O`, the molecule was classed as inactive. For `C=Cc1cccc(CCl)c1`, the call was inactive. As to `CCCCCCCCCCCC#N`, the molecule was called inactive. As for `O=C1C(Cl)=C(Cl)C(=O)C(Cl)=C1Cl`, the molecule was called inactive. On to `C[N+](C)(C)CC(=O)[O-]`, for which the molecule was called inactive. On to `CC1(C)C(=O)NC(=O)NC1=O`, for which the result was inactive. Turning to `CN1C[C@H](C(=O)N[C@]2(C)O[C@@]3(O)[C@@H]4CCCN4C(=O)[C@H](Cc4ccccc4)N3C2=O)C=C2c3cccc4[nH]cc(c34)C[C@H]21`, the result was inactive. Turning to `CN1C(=O)CCS(=O)(=O)C1c1ccc(Cl)cc1` (stereo not given), the call was inactive. For the molecule `CCNCC`, the outcome was inactive.

For `CC(C)C#N`, the outcome was inactive. As to `CCC(C)(C)O`, the result was inactive.

For `C[C@]12CC[C@H](O)C[C@H]1CC[C@@H]1[C@@H]2C[C@@H](O)[C@]2(C)[C@@H](C3=CC(=O)OC3)CC[C@]12O`, the AC50 is 3.11 µM (active). In the case of `CCC(C)c1cc(C(C)(C)C)cc(-n2nc3ccccc3n2)c1O` (stereo not given), the call was inactive. On to `C[N+](=O)[O-]`, for which the outcome was inactive. `C=CC(=O)OCCO`: the AC50 is 116 µM (active). Turning to `CC1(C)CC(=O)CC(C)(C)N1[O]`, the molecule was called inactive. For the molecule `CCCCNP(N)(N)=S`, the outcome was inactive. On to `CN(N=O)c1ccccc1`, for which the call was inactive. As to `CCN(CC)C(=S)S`, the outcome was inactive. For the molecule `CC(C)CCCCCCCOC(=O)c1ccccc1C(=O)OCCCCCCCC(C)C`, the outcome was inactive. Take `CC(C)(Cl)Cl`: the outcome was inactive. As to `CC(C)(c1cc(Cl)c(O)c(Cl)c1)c1cc(Cl)c(O)c(Cl)c1`, the result was inactive. In the case of `NNc1ccccc1`, the molecule was classed as inactive. In the case of `C=C(Cl)CCl`, the call was inactive.

`Nc1ccc([N+](=O)[O-])cc1N`: the molecule was classed as inactive.

In the case of `O=[N+]([O-])O`, the call was inactive.

Take `c1ccc2c(c1)CCCC2`: the result was inactive. In the case of `CCCCCc1cc(O)cc(O)c1`, the result was inactive.

For `CC(=O)/C=C/c1ccccc1`, the result was inactive. As to `CC(C)(C)C(O)C(Oc1ccc(-c2ccccc2)cc1)n1cncn1` (stereo not given), the call was inactive. As to `CCC(=O)c1ccc(Cl)cc1`, the result was inactive.

On to `N#Cc1cc(I)c(O)c(I)c1`, for which the outcome was inactive. As for `Nc1cc(Cl)cc(Cl)c1`, the call was inactive. Regarding `ClCC(Cl)Cl`, the outcome was inactive. As to `O=c1[nH]c(Cl)c(Cl)cc1Cl`, the outcome was inactive. Consider `O=[N+]([O-])c1cc(C(F)(F)F)c(Cl)c([N+](=O)[O-])c1Cl`, for which the result was inactive. As for `O=P(O)(Oc1ccccc1)Oc1ccccc1`, the call was inactive. As for `CCCC=NO`, the molecule was classed as inactive.
